Assay results reported in ChEMBL document CHEMBL3988442, “University of Dundee, Small-Polar-MMV Screening Library” (2021).
The campaign covered roughly 48,000 compounds. About 13,000 (27%) showed an effect of 50% or more. Some of the results follow.

These compounds were tested on Wolbachia pipientis (assay: Anti-Wolbachia Cell-Based Screen). Settings: 5 µM.
Assay type: functional
Set-up: scale not given: in the data most compounds retested in dose-response had high values

| Structure (SMILES) | Percent Effect |
| --- | --- |
| Cc1cnc(C(=O)N2CCCC(Cn3cc(CC(C)C)nn3)C2)cn1 (stereo not drawn) | -14.05% |
| Cc1ccc(N2CCCC(NCc3cc(C)on3)C2)nn1 (stereo not drawn) | 114.3% |
| O=C(C1CC1)N1CCc2[nH]cnc2C12CCN(C1CCOCC1)CC2 | -3.543% |
| CS(=O)(=O)c1ccc(-c2nc(C(=O)N3CCCC3)n3ccccc23)cc1 | 91.51% |
| COc1cccc(CN2CCN(c3noc(C(C)C)n3)CC2)c1F | -2.027% |
| CNc1nc(C2CCCN2C(C)=O)nc2c1CCN(CC1CC1)C2 (stereo not drawn) | -2.53% |
| CC(=O)N(Cc1ncc(C(C)C)o1)C1CCN(Cc2nccn2C)C1 (stereo not drawn) | -4.268% |
| Cc1cc(-c2cnc(N3CCCC(C)C3)nc2-c2cccnc2C)on1.Cl (stereo not drawn) | -3.482% |
| CC(C)C(=O)N1CC[C@@H]2[C@H](CC1)N(Cc1cccnc1)CCS2(=O)=O.O=C(O)C(F)(F)F.O=C(O)C(F)(F)F | 86.93% |
| Cc1cc(C(C)NC(=O)c2c[nH]c(=O)c(Cl)c2)c(C)o1 (stereo not drawn) | -8.782% |
| Cc1ccccc1C(=O)N1CCO[C@H]2[C@H](OCCN(C)C)CC[C@@H]21.O=C(O)C(F)(F)F | 99.34% |
| CN(C)C(=O)N1CCC(C(=O)N2CCOC(CC3CCCCC3)C2)CC1 (stereo not drawn) | 1.077% |
| CN(Cc1ccccc1)C(=O)c1cc2c(c(S(N)(=O)=O)c1)CCC2 | -0.2198% |
| COC(=O)c1ccc(NC(=O)[C@@H]2CCCN2C(=O)c2ccco2)s1 | -1.409% |
| CC(C)N1CCOCC2(CN(Cc3ccco3)CCO2)C1 (stereo not drawn) | -3.394% |
| COc1cc(CNC(=O)Nc2nnc(C3CC3)s2)ccc1O | -2.048% |
| COc1c(C(=O)N2CCOC(c3cccs3)C2)c(C)nn1C (stereo not drawn) | -3.946% |
| CN(C)C(=O)Cc1nc(CN2CCCC2Cn2cccn2)cs1 (stereo not drawn) | -60.87% |
| CCN(CC)C(=O)c1nc2c(s1)CCN(Cc1cccc(OC)c1)CC2.O=C(O)C(F)(F)F | -1.01% |
| CS(=O)(=O)c1snnc1C1CCN(Cc2ccc3nccnc3c2)CC1 | 138.8% |
| CC(C)c1nn(C)c(Cl)c1CNC1CCOc2ccccc21.Cl (stereo not drawn) | -8.066% |
| CCNC(=O)C1CCN(Cc2csc(-c3ccc(C)o3)n2)CC1 | 8.641% |
| Cc1ccc(NC(=O)c2nc(N3CCCCC3)ncc2Cl)cc1I | 14.77% |
| COCCOC(=O)N1CCN2C[C@@H](CO)[C@H](c3ccccc3)[C@H]2C1 | 99.06% |
| O=C(COCc1ccccc1Cl)N1CCCC(n2cccn2)C1 (stereo not drawn) | 1.04% |
| CC(C)N1CCc2[nH]nc(C(=O)N3CCOCC3)c2C1.O=C(O)C(F)(F)F.O=C(O)C(F)(F)F | -15.4% |
| O=C(Cc1ccccc1)N1CCC2(CC1)CN(c1ncccn1)CCO2 | -17.85% |

| Structure (SMILES) | Percent Effect |
| --- | --- |
| Cc1cccc(OC2CCN(S(=O)(=O)Cc3cccc(F)c3)CC2)n1 | -8.664% |
| COc1ccc2c(ccn2CC(=O)Nc2n[nH]c(CC(C)C)n2)c1 | 220.2% |
| CC(C)(C)c1c[nH]c([C@@H]2COCCN2C2CCCCC2)n1 | -16.61% |
| O=C(Cn1c(=O)n(Cc2ccco2)c2ncccc21)NC1CC1 | 115.8% |
| CCS(=O)(=O)N1CCCC2(COCCN(c3cnccn3)C2)C1.O=C(O)C(F)(F)F (stereo not drawn) | -1.156% |
| CN1CCN(C2CCN(CCOc3cccc(F)c3)CC2)C1=O | 93.98% |
| O=C(O)c1ccc(C2CCCN(Cc3ccc(-c4cc[nH]n4)o3)C2)cc1 (stereo not drawn) | 112.5% |
| O=c1cccnn1CC1CN(c2ncc(F)cn2)Cc2nccn2C1 (stereo not drawn) | 114.7% |
| COc1cc(S(=O)(=O)N2C[C@@H](C)[C@@](C)(O)C2)c(C)cc1C | -12.13% |
| CC(=O)CN1CCC2(CC1)c1ccccc1[C@@H](N1CCSCC1)[C@@H]2O | -3.937% |
| CC(CCN(C)C)NC(=O)c1cccc(C(F)(F)F)c1F (stereo not drawn) | 5.139% |
| CC(C)(C)c1nc(CN2CCCN(Cc3cccs3)CC2)no1 | 85.49% |
| COc1ccccc1CN1C(=O)O[C@@H]2CN(c3nccs3)C[C@@H]21 | -9.448% |
| CCN1CCCC(c2nc(O)c3cc(C)ccc3n2)C1 (stereo not drawn) | 115.3% |
| CC(C)Oc1ccc(CN2CCN3CCN(C)CC3C2)cc1CO (stereo not drawn) | 9.29% |
| CNc1nc(C(=O)N2CCC3(CCCN(CCOC)C3=O)C2)cs1 (stereo not drawn) | -30.8% |
| CC(C)CC(NC(=O)c1cccc(F)c1F)C(=O)Nc1cc[nH]n1 (stereo not drawn) | -2.094% |
| Cc1nsc(N2CCN(C(=O)Nc3ccc4[nH]ccc4c3)CC2)n1 | 0.5995% |
| c1ccc(N2CCN(Cc3cnc(C4CCCCO4)nc3)CC2)nc1 (stereo not drawn) | 112.3% |
| CCCc1cc(C(=O)Nc2nc(SC)ns2)[nH]n1 | -43.27% |
| COc1ccc2c(=O)n(CC3CCNC3)ccc2c1OC (stereo not drawn) | 10.36% |
| c1ccc2c(c1)nc1n2[C@@H](CNCc2nccs2)COC1 | 3.551% |
| CC(C(=O)O)N1CC2(CCC1=O)CCN(C/C=C/c1ccccc1)CC2 (stereo not drawn) | -24.48% |
| O=C(O)C(F)(F)F.O=C([C@@H]1COC[C@H]2CN(c3ccncn3)C[C@H]21)N1CCCC1 | -1.455% |
| O=C(O)C(F)(F)F.O=C(O)C(F)(F)F.O=c1ccc2c(n1Cc1cccnc1)CCN(Cc1ccoc1)CC2 | 110% |
| Cn1ccnc1CN1C[C@H](N2CCOCC2)[C@@H]2OCCC[C@@H]21.O=C(O)C(F)(F)F.O=C(O)C(F)(F)F.O=C(O)C(F)(F)F | -9.409% |
